Measurements published in PubChem BioAssay AID720582 (The Scripps Research Institute Molecular Screening Center, 2013).
About 2,300 (0.62%) of roughly 370,000 compounds were called active.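 The calls were made as follows: active = inhibition above a per-campaign cutoff equal to the mean of compounds falling between control-based bounds plus 3 SD (cut at about 20% in these data); inactive = the rest.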 What follows is part of a selection rich in actives, with near analogues and random picks from the rest.

target: Disintegrin and metalloproteinase domain-containing protein 10 (Homo sapiens) (UniProt O14672); assay: human ADAM10 inhibitors, primary screen, biochemical, QFRET, HTS (AID 720582); conditions: recombinant ADAM10, EDANS/DABCYL FRET peptide cleavage, 3 h; at 7 µM; active compounds read high;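 also: 0% = DMSO wells while the 100% control is not disclosed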
Sequence (O14672 214-748 limits assumed): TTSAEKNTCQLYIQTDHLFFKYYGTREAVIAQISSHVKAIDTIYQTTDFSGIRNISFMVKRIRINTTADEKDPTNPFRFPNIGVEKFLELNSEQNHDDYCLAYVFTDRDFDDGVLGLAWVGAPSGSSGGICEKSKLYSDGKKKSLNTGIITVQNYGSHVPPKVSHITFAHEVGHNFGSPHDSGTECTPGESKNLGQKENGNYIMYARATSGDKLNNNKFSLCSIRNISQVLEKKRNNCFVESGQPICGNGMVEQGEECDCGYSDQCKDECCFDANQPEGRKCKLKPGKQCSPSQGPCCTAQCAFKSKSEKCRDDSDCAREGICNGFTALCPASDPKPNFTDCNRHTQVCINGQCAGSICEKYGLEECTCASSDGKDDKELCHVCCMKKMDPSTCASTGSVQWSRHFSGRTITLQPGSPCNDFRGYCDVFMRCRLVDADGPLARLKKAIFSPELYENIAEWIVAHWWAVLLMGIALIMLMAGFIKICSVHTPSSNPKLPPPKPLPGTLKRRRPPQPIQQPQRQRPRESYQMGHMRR

| Structure (SMILES) | inhibition |
| --- | --- |
| NS(=O)(=O)c1ccc(NC(=S)NC(=O)c2cccnc2)cc1 | -8.74% (inactive) |
| COC(=O)c1ccccc1-n1cc(COC(=O)NCCc2ccccc2)nn1 | -5.72% (inactive) |
| COc1ccc(Cl)cc1NC(=O)COC(=O)C(CC(C)C)N1C(=O)C2CC=CCC2C1=O (stereo not given) | 28% (active) |
| COC(=O)C1CN(CCc2ccccc2)CCS(=O)(=O)N1Cc1ccc(F)cc1 (stereo not given) | -11.1% (inactive) |
| Cn1nc(C(F)(F)F)c(C(=O)Nc2cccc(C(F)(F)F)c2)c1SCc1ccc(Cl)cc1 | 43.5% (active) |
| CC[C@@H](CCC(=O)N(c1ccccc1)c1ccccc1)C1CC1 | -6.31% (inactive) |
| Cc1cc(Nc2ccccc2)n(C(=O)c2ccc(N)cc2)n1 | 21.3% (active) |
| O=C(NCCc1c[nH]c2ccccc12)OCc1cn(-c2c(F)cccc2F)nn1 | 2.44% (inactive) |
| Cc1ccc(-c2nc(C3CCCN(S(=O)(=O)c4ccc(Br)s4)C3)no2)cc1 (stereo not given) | -6.94% (inactive) |
| CCCC(=O)Nc1ccc(C(=O)NCCCn2ccnc2)cc1 | -4.06% (inactive) |
| COC(=O)c1ccccc1Sc1c(/C=N/OCc2ccc(Cl)cc2)c(C(F)(F)F)nn1C | -2.32% (inactive) |
| Cc1cc(C)cc(NC(=O)CSc2ccccc2)c1 | 7.73% (inactive) |
| CCNC(=O)CN(c1ccc(C)cc1)S(=O)(=O)c1ccc(SC)cc1 | 2.9% (inactive) |
| CCOC(=O)[C@@]12CCC3=C1N(CCC3)C(=O)[C@H](CC(=O)N1CCN(C(=O)c3ccco3)CC1)C2 | 0.02% (inactive) |
| C[C@@H](NC(=O)c1nc[nH]c1C(=O)N1CCN(C(=O)OC(C)(C)C)CC1)c1ccccc1 | -5.64% (inactive) |
| CCOc1ccc(-n2c(SCC(=O)Nc3cc(C)c(NC(=O)c4ccccc4)cc3OC)nnc2-c2cccc(Cl)c2)cc1 | 8.65% (inactive) |
| CCCCc1c(-c2ccc(Cl)cc2)ncn1CCc1ccccc1OC | -7.93% (inactive) |
| O=C(COC(=O)CCc1nc2ccccc2c(=O)[nH]1)Nc1ccc(N2CCOCC2)cc1 | 0.32% (inactive) |
| Cc1cccc(OCCNC(=S)NC(=O)c2cccnc2)c1 | 2.33% (inactive) |
| COc1ccc(C(C(=O)NC2CCCCC2)N(C(=O)CCl)c2ccccc2Cl)cc1 (stereo not given) | -8.69% (inactive) |
| CCOC(=O)[C@@H]1[C@H]2COc3ccc(Br)cc3[C@H]2N2C(=O)N(c3ccc(C)cc3)C(=O)[C@@]12C | 1.71% (inactive) |
| O=C(NCC1COc2ccccc2O1)c1ccc(NC(=O)c2cc(F)ccc2F)cc1 (stereo not given) | -8.24% (inactive) |
| Cc1cccc(C2c3[nH]c4ccccc4c3CCN2C(=O)c2cc(-c3cccn3C)n[nH]2)n1 (stereo not given) | 20.4% (active) |
| COC(=O)CN1C(C)=Nc2ccc(Br)cc2C1c1ccccc1 (stereo not given) | -0.34% (inactive) |
| CC1(C)C=Cc2c(ccc3c2OC[C@@H](c2ccc(O)cc2O)C3)O1 | 26.4% (active) |
